The record followed here is PubChem BioAssay (NCATS).

Experiment [1] has as its target ATP-dependent 6-phosphofructokinase (Trypanosoma brucei brucei) (UniProt O15648). In words: qHTS Validation Assay to Find Inhibitors of T. brucei phosphofructokinase (AID 485368). The essentials:
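PFK-generated ADP was measured after 45 min at room temperature using ADP-Glo. The reaction contained 0.5 mM F6P and 0.1 mM ATP.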

The nature of experiment [2]: Quantitative high throughput screen for delayed death inhibitors of the malarial parasite plastid, 96 hour incubation (AID 488745). Also: nearly all actives have a fitted effect of over 70% in size. Also: potency is read from the fitted curve at half-maximal effect. The procedure, abridged: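 Decreased firefly luciferase luminescence indicates inhibited growth of reporter-integrated P. falciparum after two generations (96 h, 37 C, 5% CO2). Infected erythrocytes at 0.1% parasitemia, 2% hematocrit, in Albumax-supplemented RPMI 1640.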

Experiment [3] in a line: Quantitative high throughput screen for delayed death inhibitors of the malarial parasite plastid, 48 hour incubation (AID 488752). Also: nearly all actives have a fitted effect of over 65% in size. Also: potency is read from the fitted curve at half-maximal effect. The procedure, abridged: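 One-generation (48 h) growth assay: a decrease in luciferase signal from an integrated reporter in P. falciparum-infected red cells (0.1% parasitemia, 2% hematocrit) after compound exposure at 37 C indicates parasite inhibition.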

The target in experiment [4] is Thioredoxin reductase 1, cytoplasmic (Rattus norvegicus) (UniProt O89049). In words: qHTS Assay for Substrates of Mammalian Selenoprotein Thioredoxin Reductase 1 (TrxR1) (AID 488772).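 Also: series mostly up to about 57 µM; a drop in NADPH fluorescence below the no-compound background marks a TrxR1 substrate.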 The procedure, abridged: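 In this dual-purpose format, potential substrates are identified from the first fluorescence read after selenite addition, not from the 8-minute delta. Rat enzyme is preincubated with NADPH and then with compound at ~22 deg C.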
Thioredoxin reductase 1, cytoplasmic (Rattus norvegicus), sequence (O89049 whole entry, looked up): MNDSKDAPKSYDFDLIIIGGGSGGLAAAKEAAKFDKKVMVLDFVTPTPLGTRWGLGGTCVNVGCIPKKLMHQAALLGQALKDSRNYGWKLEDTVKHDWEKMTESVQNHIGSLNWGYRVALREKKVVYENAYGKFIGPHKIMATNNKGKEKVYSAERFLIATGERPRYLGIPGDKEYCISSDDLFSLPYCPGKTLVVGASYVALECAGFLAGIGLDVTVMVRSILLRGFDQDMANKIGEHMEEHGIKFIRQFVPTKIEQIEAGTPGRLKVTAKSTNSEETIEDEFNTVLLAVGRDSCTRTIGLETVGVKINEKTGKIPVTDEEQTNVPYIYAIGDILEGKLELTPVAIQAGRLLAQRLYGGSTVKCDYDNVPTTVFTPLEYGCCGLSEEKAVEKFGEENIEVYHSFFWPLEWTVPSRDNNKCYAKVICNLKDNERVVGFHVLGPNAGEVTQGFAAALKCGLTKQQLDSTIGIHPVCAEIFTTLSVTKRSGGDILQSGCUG

Experiment [5] has the same target. The experiment in a line: qHTS Assay for Inhibitors of Mammalian Selenoprotein Thioredoxin Reductase 1 (TrxR1) (AID 488773).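 Also: drop in NADPH fluorescence over an 8 min run after selenite addition; series mostly up to about 57 µM; nearly all actives have a fitted effect of over 40% in size.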 To be noted: Potency: inhibition. The essentials:
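Inhibition is scored from the loss of NADPH fluorescence between first and last reads of an 8-min kinetic run. Selenite (400 uM) was the substrate, added after 15 min compound preincubation at room temperature.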

The target of experiment [6] is Flap endonuclease 1 (Homo sapiens) (UniProt P39748). In words: qHTS Validation Assay for the Inhibitors of Human Flap endonuclease 1 (FEN1) (AID 488816). The essentials: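 qHTS format: compounds and 10 nM FEN1 incubated 15 min at room temperature before adding 50 nM substrate. Cleavage followed by reads at 0 and 15 min; normalized data fitted to a four-parameter Hill curve.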
Flap endonuclease 1 (Homo sapiens), sequence (P39748 whole entry, looked up): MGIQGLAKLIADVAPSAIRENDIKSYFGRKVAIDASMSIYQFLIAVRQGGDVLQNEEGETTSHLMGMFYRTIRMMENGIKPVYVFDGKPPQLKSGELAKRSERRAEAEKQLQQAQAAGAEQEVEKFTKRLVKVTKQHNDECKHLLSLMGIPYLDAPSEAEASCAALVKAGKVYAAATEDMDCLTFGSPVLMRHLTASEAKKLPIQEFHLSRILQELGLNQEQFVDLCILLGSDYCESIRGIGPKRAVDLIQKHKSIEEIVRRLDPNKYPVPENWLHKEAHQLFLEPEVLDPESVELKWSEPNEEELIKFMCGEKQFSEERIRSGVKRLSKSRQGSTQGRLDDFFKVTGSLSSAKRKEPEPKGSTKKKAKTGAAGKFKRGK
On the technique in general: Quantitative high-throughput screening tests each substance at several concentrations.

Experiment [7] addresses M-phase phosphoprotein 8 (Homo sapiens) (UniProt Q99549). In words: qHTS Validation Assay for Inhibitors for MPP8 Chromodomain Interactions with Methylated Histone Tails (AID 488949).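 Also: 50 nM MPP8 with 50 nM peptide preformed then compounds added for 30 min; AlphaScreen signal from MPP8 chromodomain bound to biotinylated H3K9me3 peptide; top concentration of the series differs between compounds; nearly all actives have a fitted effect of over 55% in size.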 The procedure, abridged:
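Chemiluminescent proximity assay: histidine-tag capture via nickel acceptor beads, biotin peptide via streptavidin donor beads. Protein and peptide each at 50 nM, pH 7.4, with 30 min incubations at room temperature for complex formation, compound exposure and bead binding.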

Experiment [8] addresses Chromobox protein homolog 1 (Homo sapiens) (UniProt P83916). The experiment in a line: qHTS Validation Assay for Inhibitors of HP1-beta Chromodomain Interactions with Methylated Histone Tails (AID 488953).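 Also: loss of AlphaScreen luminescence from HP1-beta binding biotinylated H3K9me3 peptide; series mostly up to about 110 µM; nearly all actives have a fitted effect of over 50% in size.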 The essentials:
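AlphaScreen proximity signal from streptavidin donor and nickel chelate acceptor beads (final 10 ug/mL) after 30 min dark incubation. Compounds had 30 min at room temperature with preformed complex of 50 nM HP1-beta and 50 nM b-H3(1-18)K9me3 in PBS pH 7.4 with 0.01% Tween-20.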

The target of experiment [9] is Methanococcus maripaludis chaperonin (MmCpn) (UniProt Q6LX38). The experiment in a line: High-Throughput Screening for Modulators of Cytosolic Chaperonin Activity: MmCpn Primary Screen (AID 488978). The essentials: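 HTRF readout (320 nm excitation, 590/665 nm emission) of ADP generated by 50 nM MmCpn hydrolysing 30 uM ATP during 10 min at 37C; compound preincubated 5 min RT.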
Methanococcus maripaludis chaperonin (MmCpn), sequence (Q6LX38 1-543): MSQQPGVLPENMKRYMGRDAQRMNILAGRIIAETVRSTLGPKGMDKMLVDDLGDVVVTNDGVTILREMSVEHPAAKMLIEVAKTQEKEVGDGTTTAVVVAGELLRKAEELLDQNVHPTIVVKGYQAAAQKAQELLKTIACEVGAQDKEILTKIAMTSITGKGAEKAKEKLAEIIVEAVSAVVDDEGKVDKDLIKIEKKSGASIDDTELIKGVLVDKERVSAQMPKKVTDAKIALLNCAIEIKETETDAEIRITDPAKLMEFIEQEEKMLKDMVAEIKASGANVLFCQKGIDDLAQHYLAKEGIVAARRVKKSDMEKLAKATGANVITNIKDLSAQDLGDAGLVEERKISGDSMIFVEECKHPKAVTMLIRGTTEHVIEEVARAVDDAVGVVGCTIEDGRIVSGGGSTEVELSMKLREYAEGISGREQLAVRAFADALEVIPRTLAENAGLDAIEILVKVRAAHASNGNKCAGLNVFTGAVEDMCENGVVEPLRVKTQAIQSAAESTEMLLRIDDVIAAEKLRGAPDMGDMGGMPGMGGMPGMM

For experiment [10], the target named is Transient receptor potential cation channel subfamily V member 1 (Homo sapiens) (UniProt Q8NER1). The experiment in a line: HTS Assay for Compounds that Act as Enhancers of the Vanilloid Receptor 1 (AID 488979). The procedure, abridged: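 Calcium influx kinetics via Fluo-8 (480/520 nm) in TRPV1-expressing cells, 2000/well cultured overnight at 35.5C. Compound-alone read 3 min (agonist phase), followed by EC20 capsaicin challenge for 2 min (enhancer phase).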
Transient receptor potential cation channel subfamily V member 1 (Homo sapiens), sequence (Q8NER1 whole entry, looked up): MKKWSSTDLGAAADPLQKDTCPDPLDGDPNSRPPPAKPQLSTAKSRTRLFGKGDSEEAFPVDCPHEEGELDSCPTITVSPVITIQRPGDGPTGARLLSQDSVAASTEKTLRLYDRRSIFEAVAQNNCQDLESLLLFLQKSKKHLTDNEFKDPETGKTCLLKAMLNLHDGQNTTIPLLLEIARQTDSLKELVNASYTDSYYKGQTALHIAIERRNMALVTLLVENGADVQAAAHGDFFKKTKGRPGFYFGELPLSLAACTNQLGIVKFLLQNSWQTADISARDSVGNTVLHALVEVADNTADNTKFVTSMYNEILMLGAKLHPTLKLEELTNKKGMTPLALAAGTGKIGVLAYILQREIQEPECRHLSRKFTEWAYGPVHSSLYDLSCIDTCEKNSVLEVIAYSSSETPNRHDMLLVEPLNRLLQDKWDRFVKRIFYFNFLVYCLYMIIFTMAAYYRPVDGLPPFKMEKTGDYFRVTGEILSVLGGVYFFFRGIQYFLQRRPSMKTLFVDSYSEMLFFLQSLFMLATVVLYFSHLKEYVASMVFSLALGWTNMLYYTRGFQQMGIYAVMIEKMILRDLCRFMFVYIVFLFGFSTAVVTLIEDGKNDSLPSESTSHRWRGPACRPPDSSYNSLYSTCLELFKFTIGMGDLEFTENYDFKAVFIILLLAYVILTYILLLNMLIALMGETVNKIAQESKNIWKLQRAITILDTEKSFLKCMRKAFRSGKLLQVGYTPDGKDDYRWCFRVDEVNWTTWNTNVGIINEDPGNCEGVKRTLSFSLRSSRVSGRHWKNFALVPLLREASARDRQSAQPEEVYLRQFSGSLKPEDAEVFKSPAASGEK

Records with an inconclusive call do not appear. Calls of active or inactive are those of the source. Calls follow the shape of the dose curve; as a rule, active = well fitted curve in the direction sought with a large enough effect; inconclusive = small, poorly fitted or top-dose-only effect, or another doubt; inactive = no such curve, though single readings can be large; an effect the other way counts as inactive or inconclusive.

Chromobox protein homolog 1 (Homo sapiens), sequence (P83916 whole entry, looked up): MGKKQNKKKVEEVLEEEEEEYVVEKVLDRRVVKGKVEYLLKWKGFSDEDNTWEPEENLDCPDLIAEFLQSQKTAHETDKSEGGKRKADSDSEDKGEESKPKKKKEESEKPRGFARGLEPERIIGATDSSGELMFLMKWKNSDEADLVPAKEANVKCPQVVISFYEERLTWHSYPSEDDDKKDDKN
M-phase phosphoprotein 8 (Homo sapiens), sequence (Q99549 whole entry, looked up): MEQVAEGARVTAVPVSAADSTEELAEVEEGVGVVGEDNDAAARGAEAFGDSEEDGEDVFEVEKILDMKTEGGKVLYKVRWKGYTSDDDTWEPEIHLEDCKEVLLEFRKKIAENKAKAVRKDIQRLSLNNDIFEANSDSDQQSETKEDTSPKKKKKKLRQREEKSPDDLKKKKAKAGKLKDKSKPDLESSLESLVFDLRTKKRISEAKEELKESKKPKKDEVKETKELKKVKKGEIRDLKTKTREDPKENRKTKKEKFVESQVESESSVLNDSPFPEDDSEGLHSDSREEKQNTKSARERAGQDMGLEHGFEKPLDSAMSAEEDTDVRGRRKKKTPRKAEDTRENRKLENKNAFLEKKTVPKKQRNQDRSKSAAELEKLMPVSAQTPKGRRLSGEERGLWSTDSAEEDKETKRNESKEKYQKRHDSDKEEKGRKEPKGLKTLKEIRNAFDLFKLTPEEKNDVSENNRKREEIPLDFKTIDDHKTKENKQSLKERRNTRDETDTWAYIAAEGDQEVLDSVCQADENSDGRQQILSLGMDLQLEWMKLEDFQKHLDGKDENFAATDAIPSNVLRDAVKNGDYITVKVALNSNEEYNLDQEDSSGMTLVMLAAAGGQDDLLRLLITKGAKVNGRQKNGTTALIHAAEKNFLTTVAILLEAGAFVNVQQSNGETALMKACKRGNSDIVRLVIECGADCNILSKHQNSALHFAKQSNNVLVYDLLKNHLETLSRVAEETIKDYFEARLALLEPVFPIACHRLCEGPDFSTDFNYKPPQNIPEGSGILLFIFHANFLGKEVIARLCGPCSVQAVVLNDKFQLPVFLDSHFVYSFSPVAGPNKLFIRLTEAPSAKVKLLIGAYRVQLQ
ATP-dependent 6-phosphofructokinase (Trypanosoma brucei brucei), sequence (O15648 whole entry, looked up): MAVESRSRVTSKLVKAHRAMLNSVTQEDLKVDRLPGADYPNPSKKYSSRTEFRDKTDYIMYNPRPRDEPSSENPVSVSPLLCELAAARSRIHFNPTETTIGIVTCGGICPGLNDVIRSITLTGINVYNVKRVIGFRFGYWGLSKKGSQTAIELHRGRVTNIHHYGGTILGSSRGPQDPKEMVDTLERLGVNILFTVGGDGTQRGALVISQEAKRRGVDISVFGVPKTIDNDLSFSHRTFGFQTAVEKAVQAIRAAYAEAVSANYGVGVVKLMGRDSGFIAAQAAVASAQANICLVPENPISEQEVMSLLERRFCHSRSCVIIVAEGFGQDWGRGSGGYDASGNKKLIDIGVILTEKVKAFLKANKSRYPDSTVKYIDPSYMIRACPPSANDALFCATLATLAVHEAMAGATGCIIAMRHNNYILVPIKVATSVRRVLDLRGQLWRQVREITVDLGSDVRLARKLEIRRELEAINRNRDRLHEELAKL

In the case of `NC(N)=[N+]1CCc2ccccc2C1`, the Potency entry in experiment [1], in experiment [2], in experiment [3], in [5], in [6] and in [7] was “inactive” in each case. In addition, the Potency entry in experiment [8] was “inactive”. For the same molecule, the outcome in experiment [4], in experiment [9] and in [10] was inactive.
Regarding `N=C(N)SCCc1cnc[nH]1`, the Potency entry in [1], in experiment [2], in experiment [3], in experiment [5], in [6] and in experiment [7] was “inactive” in each case. The molecule was classed as inactive in experiment [4], in experiment [9] and in experiment [10].
Turning to `N[C@@H](Cc1ccc(O)c(I)c1)C(=O)O`, the Potency result in experiment [1], in [2], in experiment [3], in experiment [5], in [6] and in experiment [7] was “inactive” in each case. Besides, the Potency entry in experiment [8] was “inactive”. Moreover, the call in experiment [4], in experiment [9] and in [10] was inactive.
Regarding `COCc1nc2c([nH]1)c(=O)n(C)c(=O)n2CC(C)C`, the Potency entry in experiment [1], in experiment [2], in experiment [3], in [5], in experiment [6] and in [7] was “inactive” throughout. The Potency entry in experiment [8] was “inactive”. Moreover, the result in experiment [4], in experiment [9] and in experiment [10] was inactive.
`NC(N)=N[C@@H](CCC(=O)O)C(=O)O`: the Potency result in experiment [1], in experiment [2], in [3], in experiment [5], in [6] and in experiment [7] was “inactive” in each case. In experiment [8], the Potency entry is “inactive”. The call in experiment [4], in experiment [9] and in experiment [10] was inactive.
In the case of `O=[N+]([O-])c1cccc2cn[nH]c12`, the Potency result in experiment [1], in experiment [2], in [3], in experiment [5], in experiment [6] and in [7] was “inactive” in each case. Also, in experiment [8], the Potency entry is “inactive”. Besides, the result in experiment [4], in experiment [9] and in experiment [10] was inactive.
Regarding `COc1ccccc1N1CCN(CCCCN2C(=O)c3ccccc3C2=O)CC1`, the Potency result in experiment [1], in [2], in experiment [3], in experiment [5], in experiment [6] and in experiment [7] was “inactive” throughout. Further, the Potency entry in [8] was “inactive”. Besides, the result in [4], in experiment [9] and in experiment [10] was inactive.
On to `CC(=O)NNC(=O)N1Cc2ccccc2Oc2ccc(Cl)cc21`, for which the Potency result in experiment [1], in [2], in experiment [3], in experiment [5], in experiment [6] and in [7] was “inactive” in each case. Moreover, in [8], the Potency entry is “inactive”. Besides, the molecule was called inactive in [4], in experiment [9] and in experiment [10].
For `N=C(N)c1ccc(N)cc1`, the Potency result in experiment [1], in experiment [2], in experiment [3], in [5], in [6] and in experiment [7] was “inactive” in each case. The Potency entry in experiment [8] was “inactive”. Moreover, the molecule was classed as inactive in experiment [4], in [9] and in experiment [10].
With `CCCn1c(=O)c2[nH]c(-c3ccc(S(=O)(=O)O)cc3)nc2n(CCC)c1=O`, the Potency result in experiment [1], in experiment [2], in [3], in experiment [5], in experiment [6] and in experiment [7] was “inactive” in each case. The Potency result in experiment [8] was “inactive”. Moreover, the molecule was classed as inactive in experiment [4], in [9] and in [10].
As for `O=C(O)/C=C/c1cnc[nH]1`, the Potency entry in experiment [1], in [2], in [3], in experiment [5], in experiment [6] and in experiment [7] was “inactive” each time. For the same molecule, the molecule was classed as inactive in experiment [4], in experiment [9] and in experiment [10].
With `CN(C)CCC(c1ccc(Br)cc1)c1ccccn1` (stereo unspecified), the Potency result in experiment [1], in experiment [2], in experiment [3], in [5], in experiment [6] and in experiment [7] was “inactive” each time. Also, the Potency entry in experiment [8] is “inactive”. For the same molecule, the call in [4], in experiment [9] and in experiment [10] was inactive.
Regarding `CC(=O)N[C@@H](Cc1c[nH]c2ccccc12)C(=O)OCc1cc(C(F)(F)F)cc(C(F)(F)F)c1`, the Potency result in [1], in [2], in experiment [3], in [5], in experiment [6] and in experiment [7] was “inactive” each time. Moreover, the result in [4], in [9] and in [10] was inactive.
For `O=C(O)c1cccnc1C(=O)O`, the Potency result in experiment [1], in experiment [2], in [3], in [5], in [6] and in [7] was “inactive” each time. Also, the molecule was called inactive in experiment [4], in experiment [9] and in experiment [10].
Consider `C#CC(N)CCC(=O)O` (stereo unspecified), for which the Potency entry in experiment [1], in experiment [2], in experiment [3], in experiment [5], in [6] and in experiment [7] was “inactive” each time. Further, in experiment [8], the Potency result is “inactive”. For the same molecule, the call in [4], in [9] and in [10] was inactive.
In the case of `CN1C2CCC1CC(OC(c1ccccc1)c1ccccc1)C2` (stereo unspecified), the Potency entry in experiment [1], in experiment [5], in [6], in [7] and in [8] was “inactive” throughout. In addition, the Potency in experiment [2] was 8.28 µM (active). For the same molecule, the result in experiment [4] and in [9] was inactive.
Turning to `Cn1c(=O)c2c(nc(/C=C/c3cccc(Cl)c3)n2C)n(C)c1=O`, the Potency result in experiment [1], in experiment [2], in experiment [3], in [7] and in experiment [8] was “inactive” in each case. The call in experiment [4], in experiment [9] and in experiment [10] was inactive.
Turning to `CCCN(CCc1ccccc1)C1CCc2c(O)cccc2C1` (stereo unspecified), the Potency entry in experiment [1], in experiment [5], in experiment [6] and in experiment [8] was “inactive” in each case. In addition, the Potency in [2] and in experiment [3] was 3.29 µM (active) each time. Moreover, in [9], the molecule was classed as inactive.
For the molecule `C=C(C)C1CC=C(C(=O)O)CC1` (stereo unspecified), the Potency result in experiment [1], in experiment [2], in [3], in [7] and in [8] was “inactive” in each case. Besides, the outcome in experiment [4], in [9] and in [10] was inactive.
As to `Cn1c(=O)[nH]c2ncn(C)c2c1=O`, the Potency entry in [1], in experiment [2], in [3], in experiment [5], in experiment [6] and in experiment [7] was “inactive” throughout. For the same molecule, the Potency result in experiment [8] was “inactive”. Further, the molecule was called inactive in [9] and in experiment [10].
As to `CCC1(O)CC2CN(CCc3c([nH]c4ccccc34)[C@@](C(=O)OC)(c3cc4c(cc3OC)N(C)C3[C@]45CCN4CC=C[C@@](CC)([C@@H](OC(C)=O)[C@]3(O)C(=O)OC)[C@H]45)C2)C1` (stereo partly specified), the Potency entry in experiment [1], in experiment [6] and in experiment [7] was “inactive” each time. The Potency in experiment [2] was 0.522 µM (active); in experiment [3] it was 0.586 µM (active). The outcome in [9] and in experiment [10] was inactive.
`CC(N)=NCCCC[C@@H](N)C(=O)O`: the Potency entry in [1], in experiment [2], in experiment [3], in experiment [5], in experiment [6] and in experiment [7] was “inactive” each time. Besides, the Potency entry in experiment [8] is “inactive”. Also, the result in experiment [9] and in experiment [10] was inactive.
As for `CC(N)(Cc1ccc(O)cc1)C(=O)O` (stereo unspecified), the Potency entry in experiment [1], in experiment [2], in experiment [3], in experiment [6], in experiment [7] and in [8] was “inactive” throughout. The call in [4], in experiment [9] and in [10] was inactive.
Consider `CC(=O)NCCc1c[nH]c2ccc(O)cc12`, for which the Potency entry in experiment [1], in [2], in experiment [6] and in experiment [8] was “inactive” in each case. Further, the outcome in [9] and in experiment [10] was inactive.
For the molecule `O=C(OCCN1CCOCC1)C1(c2ccccc2)CCCCC1`, the Potency result in [1], in experiment [2], in experiment [5], in experiment [6], in experiment [7] and in [8] was “inactive” throughout. Besides, the molecule was called inactive in [4], in experiment [9] and in [10].
